SW480 rereplic: DNA re-replication induction in SW480 cells. Potency, µM (top dose mostly 46.1 µM), inactives show at the highest dose re-replication activation, actives largely listed as activators. actives 1.8% (n = 340,000). SW480 DNA re-replication, Hoechst DNA content imaging, 48 h; further: potency means the concentration at half of the fitted maximal effect; % of control where 0% means no effect; nearly all actives have a fitted effect of over 55% in size
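Treated cells incubate 48 hr (37 C, 5% CO2), are stained 40 min with Hoechst, and nuclear fluorescence is enumerated; a rise in nuclei with high DNA signal marks re-replication.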
DRD3 antagonist: D3 dopamine receptor (human) antagonism. D3R cells, DiscoveRx beta-arrestin luminescence, antagonist mode; stronger effect = lower value. max response, negative = inhibition, %. actives 2.5% (n = 360,000); in the data active means max response below about -50%; inconclusive means no clear call, values can overlap the other calls; further: on the % scale 0 is the no-effect control and ±100 the full control effect
Target sequence (P35462 whole entry, looked up): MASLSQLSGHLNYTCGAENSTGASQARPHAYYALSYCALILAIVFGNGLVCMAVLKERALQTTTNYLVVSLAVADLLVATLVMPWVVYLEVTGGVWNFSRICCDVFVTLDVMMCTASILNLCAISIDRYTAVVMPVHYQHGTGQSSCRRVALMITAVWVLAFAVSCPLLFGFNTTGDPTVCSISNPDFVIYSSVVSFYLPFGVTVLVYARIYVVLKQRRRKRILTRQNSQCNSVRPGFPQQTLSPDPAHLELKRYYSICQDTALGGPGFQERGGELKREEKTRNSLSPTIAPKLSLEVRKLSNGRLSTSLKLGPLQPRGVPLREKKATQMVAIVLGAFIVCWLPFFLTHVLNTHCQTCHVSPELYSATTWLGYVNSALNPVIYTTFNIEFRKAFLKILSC
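Cells expressing the human receptor were seeded at 1500 cells/well, incubated overnight at 37 degrees C in 5% CO2, then exposed to library compounds with dopamine controls for 90 minutes at 37 degrees C before luminescent detection.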
KB-3-1 tox: KB-3-1 parental cell cytotoxicity | actives 1.4% (n = 400,000) | KB-3-1 viability, CellTiter-Glo ATP luminescence, 72 h | Potency, µM (top dose mostly 46.1 µM), usual class: cytotoxic | AID 1347075; further: potency means the concentration at half of the fitted maximal effect; on the % scale 0 is the no-effect control and ±100 the full control effect; nearly all actives have a fitted effect of over 60% in size
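Here the drug-naive KB-3-1 line serves as comparator for MDR sub-line selectivity; cells received compound titrations, 72 h at 37 °C, then CellTiter-Glo readout.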
D3 ag: agonists of human D3 dopamine receptor. D3R DiscoveRx beta-arrestin cells, luminescence, 90 min. max activation, %. actives 0.58% (n = 410,000). P35462. AID 652048; in the data active means max activation above about 30%; further: 0% is about no effect
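Agonist-mode cell screen: cells plated at 1500/well and incubated overnight at 37 °C, then exposed to library compounds for 90 min at 37 °C. Detection reagent was added for 30–60 min at room temperature, and luminescence was read.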
MCF10A rerep: induces DNA re-replication in MCF 10a normal breast cells. MCF 10A DNA re-replication, Hoechst nuclear intensity, 48 h. Potency, µM (titrated, usually from 46.1 µM), for inactives: at the highest dose activity, positive = re-replication, most hits filed as activators. actives 2.9% (n = 350,000); further: potency means the concentration at half of the fitted maximal effect; % of control where 0% means no effect; nearly all actives have a fitted effect of over 50% in size
KB-V1 MDR tox: kills drug-selected multidrug resistant KB-V1 cells; KB-V1 MDR cells viability, CellTiter-Glo, 72 h; Potency, µM (titrated, usually from 46.1 µM), most hits filed as cytotoxic; actives 3.4% (n = 400,000); AID 1347076; further: potency means the concentration at half of the fitted maximal effect; on the % scale 0 is the no-effect control and ±100 the full control effect; nearly all actives have a fitted effect of over 60% in size
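Drug-selected KB-V1 cells, grown in DMEM lacking phenol red with 10% FBS, receive compound titrations; after three days at 37 degrees C, surviving cell ATP is quantified by CellTiter-Glo luminescence and responses normalized and curve-fitted.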
The depositor's hits bear a star; ! = not active in a repeat; [ ] = dose if it differs, or a comment. Sampled rows, rich in hits. Any-hit rate of the full collection: about 8.9%. Unless noted, the call rests on the fitted dose curve; in most records, active means well fitted curve in the direction sought with a large enough effect; inconclusive means small, poorly fitted or top-dose-only effect, or another doubt; inactive means no such curve, though single readings can be large; an effect the other way counts as inactive or inconclusive.

`c1ccc(-c2csc3ncnc(N4CCc5ccccc5C4)c23)cc1` gave SW480 rereplic inconclusive, DRD3 antagonist 24, KB-3-1 tox inconclusive, D3 ag 14, MCF10A rerep inconclusive and KB-V1 MDR tox 16µM*.
For Cc1ccc(N=C2NC(=O)/C(=C\c3ccsc3)S2)c(C)c1 the results were SW480 rereplic 3%, DRD3 antagonist 4, KB-3-1 tox inactive, D3 ag -17, MCF10A rerep 18µM* and KB-V1 MDR tox 18µM*.
For O=C(NCC(c1cccs1)N1CCOCC1)c1cc(-c2ccc(F)cc2)nc2ccccc12 (centres undefined) the results were SW480 rereplic 12%, DRD3 antagonist -69*, KB-3-1 tox inactive, D3 ag -13, MCF10A rerep 8% and KB-V1 MDR tox 21µM*.
For CCOC(=O)c1sc2ccccc2c1S(=O)(=O)Nc1ccc(OC)c(Cl)c1 the results were KB-3-1 tox inactive, D3 ag 6 and KB-V1 MDR tox inactive.
CCc1ccccc1NC(=O)C1=C(C)C(=O)OC12CCCCCC2 was read as KB-3-1 tox inactive, D3 ag 3 and KB-V1 MDR tox inactive.
`CCOc1ccc(CC(=O)Nc2cccc(-c3nc4cccnc4s3)c2C)cc1` gave D3 ag -7.
CC(C)n1c2ccccc2c2nc3ccccc3nc21 was read as SW480 rereplic inconclusive, DRD3 antagonist -15, KB-3-1 tox inactive, D3 ag 1, MCF10A rerep 23µM* and KB-V1 MDR tox inactive.
For COC(=O)c1ccccc1NC(=O)NC1CCN(Cc2ccccc2)CC1 the results were SW480 rereplic -2%, DRD3 antagonist -93*, KB-3-1 tox inactive, D3 ag -33, MCF10A rerep 2% and KB-V1 MDR tox inactive.
CCCCCC1CCC(c2ccc(/C(N)=N/O)cc2)CC1 (centres undefined) was read as SW480 rereplic 2.3µM*, DRD3 antagonist 36, KB-3-1 tox inactive, D3 ag 25, MCF10A rerep inconclusive and KB-V1 MDR tox inactive.
Screening COc1ccc(CCNC(=O)c2cnc3sc(N4CCOCC4)nn3c2=O)cc1OC returned KB-3-1 tox inactive, D3 ag 1 and KB-V1 MDR tox inactive.
CN1Cc2c(N)cccc2C(c2ccccc2)C1 (centres undefined) was read as SW480 rereplic -8%, DRD3 antagonist -63*!, KB-3-1 tox inactive, D3 ag -21, MCF10A rerep -14% and KB-V1 MDR tox inactive.
CCCCn1c(N)c(N(CC)C(=O)c2cc3c(s2)CCCCC3)c(=O)[nH]c1=O was read as SW480 rereplic 1%, DRD3 antagonist -6, KB-3-1 tox inactive, D3 ag -11, MCF10A rerep 2% and KB-V1 MDR tox inactive.
For Cc1cccc(NC(=O)CSc2ncnc3sc(C)c(C)c23)n1 the results were SW480 rereplic 1%, DRD3 antagonist 5, D3 ag 3 and MCF10A rerep -20%.
Screening Cc1ccccc1Nc1c(-c2c(F)cccc2Cl)nc2ccc(Br)cn12 returned KB-3-1 tox inactive, D3 ag 0 and KB-V1 MDR tox inactive.
Screening CSc1cc(C)c(OCC(=O)Nc2ccc(NC(C)=O)cc2)c(C)c1 returned SW480 rereplic -3%, DRD3 antagonist -52*, KB-3-1 tox inactive, D3 ag -2, MCF10A rerep 5% and KB-V1 MDR tox inactive.
`O=C(CC1(O)C(=O)Nc2cc(Cl)cc(Cl)c21)c1ccccc1O` (centres undefined) gave SW480 rereplic inconclusive, DRD3 antagonist inconclusive, KB-3-1 tox inactive, D3 ag -2, MCF10A rerep 15µM* and KB-V1 MDR tox inactive.
Screening CCCCCCCCCCCCCCCCCCN(CCCCCCCCCCCCCCCCCC)c1ccc(/C=C/c2ccc(C=O)cc2)cc1 returned KB-3-1 tox inactive and KB-V1 MDR tox inactive.
CCOC(=O)C1=C(O)CSC1=Nc1ccc(C)cc1 was read as SW480 rereplic 0%, DRD3 antagonist -5, KB-3-1 tox inactive, D3 ag 5, MCF10A rerep -7% and KB-V1 MDR tox inactive.
`CCC(CC)C(=O)c1c[nH]c(C(=O)O)c1` gave SW480 rereplic inconclusive, DRD3 antagonist -29, KB-3-1 tox inactive, D3 ag -6, MCF10A rerep 1% and KB-V1 MDR tox inactive.
O=c1cc(O)c2sc(Nc3ccc(F)c(Cl)c3)nc2[nH]1 was read as SW480 rereplic 1%, DRD3 antagonist 17, KB-3-1 tox 21µM*, D3 ag -1, MCF10A rerep 18% and KB-V1 MDR tox inactive.
`COc1cc(/C(C)=N/N2CCN(c3ccccc3OC)CC2)ccc1O` gave SW480 rereplic -33%, DRD3 antagonist 0, KB-3-1 tox inactive, D3 ag 1, MCF10A rerep 3.7µM* and KB-V1 MDR tox inactive.
Screening CCC(C)(C)n1nnnc1C(c1cc2ccc(OC)cc2[nH]c1=O)N1CCCCC1 (centres undefined) returned SW480 rereplic 12%, DRD3 antagonist -23, KB-3-1 tox inactive, D3 ag 0, MCF10A rerep 55%[0.0737 µM] and KB-V1 MDR tox inactive.
For COc1cccc(Oc2ccc(C(F)(F)F)cc2NC(=O)c2cccc(F)c2)c1 the results were SW480 rereplic -3%, DRD3 antagonist 37, KB-3-1 tox inconclusive, D3 ag -5, MCF10A rerep -53% and KB-V1 MDR tox 21µM*.
For COc1cc(Nc2nc3ccc(Cl)cc3nc2-n2nc(C)cc2C)cc(OC)c1 the results were KB-3-1 tox inactive, D3 ag -5 and KB-V1 MDR tox inactive.
For CC1=C(C(=O)OC2CCCC2)C(c2c(Cl)cccc2Cl)CC(=O)N1 (centres undefined) the results were KB-3-1 tox inactive, D3 ag -15 and KB-V1 MDR tox inconclusive.
Screening O=C(Nc1ccc([N+](=O)[O-])cc1)Nc1ccc([N+](=O)[O-])cc1 returned SW480 rereplic -1%, D3 ag -11 and MCF10A rerep 7%.
Screening COc1cc(/C=C(\C#N)C(=O)Nc2cc(C(F)(F)F)ccc2Cl)ccc1OCC(=O)Nc1cccc(C(F)(F)F)c1 returned SW480 rereplic inconclusive, DRD3 antagonist -1, KB-3-1 tox inactive, D3 ag 1, MCF10A rerep 21µM* and KB-V1 MDR tox inactive.
